Measured values taken from PubChem BioAssay.
Active and inactive are the calls of the source. How the calls were made is not given here.

Target: Pantothenate synthetase (Mycobacterium tuberculosis (strain ATCC 25618 / H37Rv)) (UniProt P9WIL5)
Assay: Coupled enzyme confirmation of inhibitors against recombinant Mtb PanC (AID 375);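 further: 0% = full reaction with vehicle and 100% = no enzyme background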
Details: coupled enzyme assay; at 10 µM, active compounds read high

Sequence of Pantothenate synthetase (Mycobacterium tuberculosis (strain ATCC 25618 / H37Rv)) (P9WIL5 whole entry, looked up): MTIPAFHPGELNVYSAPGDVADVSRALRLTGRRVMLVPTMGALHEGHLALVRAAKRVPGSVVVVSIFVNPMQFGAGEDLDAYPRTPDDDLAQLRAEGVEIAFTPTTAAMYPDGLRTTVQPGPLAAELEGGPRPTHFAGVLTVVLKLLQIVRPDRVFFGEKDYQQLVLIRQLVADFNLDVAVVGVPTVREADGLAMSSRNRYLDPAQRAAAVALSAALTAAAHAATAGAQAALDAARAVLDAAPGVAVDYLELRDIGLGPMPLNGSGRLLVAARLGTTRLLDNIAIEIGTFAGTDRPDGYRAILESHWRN

Compound | inhibition
FC(F)(F)COc1nc(N2CCCCC2)nc(N2CCNCC2)n1 | 4% (inactive)
Cc1ccc(NC(=O)COc2nc(C)cs2)cc1 | 1% (inactive)
O=C(Cn1ncc2c1-c1ccccc1OC2)Nc1ccc(Cl)cn1 | 6% (inactive)
CCCCOc1cc(C(=O)NCCN(CC)CC)c2ccccc2n1 | 0% (inactive)
O=C(Nc1ccc(N2C(=O)C3C4C=CC(C4)C3C2=O)cc1)Nc1cccnc1 (stereo not given) | 0% (inactive)
Cn1c(=O)[nH]c(=O)c2c1nc(NCCCn1ccnc1)n2Cc1cccc(Br)c1 | 0% (inactive)
CCOc1ccccc1C(=O)N1CCN(c2cccc(Cl)c2)CC1 | 0% (inactive)
COc1ccccc1N(CC(=O)NC1CCCC1)C(=O)CCC(=O)Nc1cc(C)on1 | 0% (inactive)
Cc1onc(-c2ccccc2)c1C(=O)Nc1sc2c(c1C(N)=O)CCC2 | 5% (inactive)
CC(=O)c1c(C)[nH]c(C(=O)NCc2cccs2)c1C | 0% (inactive)
CC1(C)C(c2cccs2)=[N+]([O-])C2(CCCCC/C2=N\O)N1O (stereo not given) | 6% (inactive)
COCCn1c(C)cc(C(=O)COC(=O)CCN2C(=O)c3ccccc3C2=O)c1C | 0% (inactive)
COc1ccc(-c2nc(C)c(C(C)=O)n2O)cc1OC | 0% (inactive)
Cc1ccc(-c2nnc3c4ccccc4c(C)nn23)cc1S(=O)(=O)N1CCN(C)CC1 | 1% (inactive)
O=C(O)c1cc(O)c2c(c1)C(=O)c1cccc(O)c1C2=O | 9% (inactive)
Cn1c(=O)c2c(-c3ccccc3)n(CCCN3CCOCC3)cc2n(C)c1=O | 0% (inactive)
CCn1c(SCC(=O)NCc2ccco2)nc2c(c1=O)SC(C)C2 (stereo not given) | 8% (inactive)
CCOc1cccc(-n2nnnc2-c2ccc(OC)cc2)c1 | 9% (inactive)
O=C(Nc1ccc(N2CCCC2=O)cc1)c1cccc(F)c1 | 4% (inactive)
O=c1[nH]c2sc3c(c2c2nncn12)CCCC3 | 0% (inactive)

Compound | inhibition
COc1ccc(-c2nnc(-c3cccs3)o2)cc1OC | 0% (inactive)
CCOC(=O)c1sc(N)c(C(=O)OCC)c1COC(=O)C1CC(=O)N(Cc2ccco2)C1 (stereo not given) | 6% (inactive)
CCC(=O)N1CCc2cc(OC)c(OC)cc2C1COc1ccc(C(=O)OC)cc1 (stereo not given) | 9% (inactive)
COc1ccc(Cl)cc1N1CCN(CCNC(=O)Nc2ccccc2C)CC1 | 0% (inactive)
Cc1cccc2cc(CN(Cc3nnnn3C3CCCC3)C3CCCCC3)c(=O)[nH]c12 | 4% (inactive)
O=C(NCCOC(=O)C1COc2ccccc2O1)C1COc2ccccc2O1 (stereo not given) | 0% (inactive)
CCC1(c2ccc(F)cc2)NC(=O)N(CC(=O)c2ccc[nH]2)C1=O (stereo not given) | 0% (inactive)
CN(CCc1ccccn1)C(=O)CCNC(=O)Cn1cnc2ccccc2c1=O | 1% (inactive)
COC(=O)c1ccc(-n2nnnc2SCc2nn[nH]n2)cc1 | 0% (inactive)
Cc1cc(S(=O)(=O)NC2CCCCC2)ccc1OCC(=O)NCc1ccccn1 | 0% (inactive)
CC1=C(C(=O)NC2CCCC(C)C2C)C2(CCCCC2)OC1=O (stereo not given) | 0% (inactive)
CCn1c(CNc2ccc(OC)cc2)nnc1SCC(=O)c1ccc(OC)cc1 | 0% (inactive)
CCN(CC)Cc1c(C(=O)OC)nnn1-c1nonc1N | 0% (inactive)
O=C(CSCc1ccc(F)cc1)NC1CCCC1 | 0% (inactive)
CC[C@]1(O)CC2CN(CCc3c([nH]c4ccccc34)[C@@](C(=O)OC)(c3cc4c(cc3OC)N(C=O)[C@H]3[C@@](O)(C(=O)OC)[C@H](OC(C)=O)[C@]5(CC)C=CCN6CC[C@]43[C@@H]65)C2)C1 (stereo not given in full) | 1% (inactive)
CCOC(=O)c1ccc(N2Cc3cc(C)c(C)cc3C2)cc1O | 2% (inactive)
Cc1nn(-c2ccc(Cl)cc2)c2sc(C(=O)N3CCN(c4ccccn4)CC3)cc12 | 4% (inactive)
Cc1cc(=O)oc2c1c(C)nn2-c1ccc(C(=O)OC(C)C)cc1 | 0% (inactive)
COc1ccc(Cl)cc1N1CC(c2nc3ccccc3[nH]2)CC1=O (stereo not given) | 6% (inactive)
N/C(Cn1nnc(-c2ccccc2)n1)=N\O | 3% (inactive)
